NIH3T3 tox: kills NIH 3T3 cells; NIH 3T3 viability, CellTiter-Glo ATP luminescence, 48-72 h; Potency, µM (doses to about 96.7 µM), inactives show at the highest dose activity change, negative = cytotoxicity, most hits filed as inhibitors; 94,000 tested, 4.3% active; AID 1345082; further: nearly all actives have a fitted effect of over 55% in size
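Luminescent ATP readout (CellTiter-Glo, 10 min RT) after 48 or 72 hr compound exposure of NIH 3T3 cells seeded at 400 cells/well in 1536-well format; quantitative HTS.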
NPR1 antag: antagonists of human natriuretic peptide receptor Npr1; P16066; HEK293 hNpr1 GloSensor cGMP, ANP-stimulated luminescence; Potency, µM (top dose mostly 46.3 µM), for the others: at the highest dose activity change, negative = inhibition, actives largely listed as inhibitors; 76,000 tested, 1.6% active; calls by dose curve; further: nearly all actives have a fitted effect of over 60% in size
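Compound pre-incubated 30 min at room temperature on GloSensor-loaded HEK293 cells stably carrying hNpr1 and the pGS-40F cGMP biosensor. Stimulation uses hNppA at 0.1 nM final; luminescence is taken at baseline and 20 min post-agonist.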
HEK293 tox: cytotoxic compounds in HEK 293 cells; 94,000 tested, 6.6% active; HEK 293 viability, ATP luminescence (CellTiter-Glo), 48-72 h; Potency, µM (doses to about 115 µM), inactives show at the top dose activity change, negative = cytotoxicity, hits mostly inhibitors; further: nearly all actives have a fitted effect of over 60% in size
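HEK 293 seeded at 250 cells/well receive compound via pintool. After 48 or 72 hr at 37 degree Celsius, 5% CO2 and 95% humidity, CellTiter-Glo is dispensed and luminescence read following 10 min at room temperature.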
Luciferase inh: inhibitors of firefly (Photinus pyralis) luciferase. Potency, µM (doses to about 115 µM), usual class: inhibitors. P08659. purified P. pyralis luciferase, luminescence, biochemical. 76,000 tested, 2.5% active; further: nearly all actives have a fitted effect of over 65% in size
Target sequence (P08659 whole entry, looked up): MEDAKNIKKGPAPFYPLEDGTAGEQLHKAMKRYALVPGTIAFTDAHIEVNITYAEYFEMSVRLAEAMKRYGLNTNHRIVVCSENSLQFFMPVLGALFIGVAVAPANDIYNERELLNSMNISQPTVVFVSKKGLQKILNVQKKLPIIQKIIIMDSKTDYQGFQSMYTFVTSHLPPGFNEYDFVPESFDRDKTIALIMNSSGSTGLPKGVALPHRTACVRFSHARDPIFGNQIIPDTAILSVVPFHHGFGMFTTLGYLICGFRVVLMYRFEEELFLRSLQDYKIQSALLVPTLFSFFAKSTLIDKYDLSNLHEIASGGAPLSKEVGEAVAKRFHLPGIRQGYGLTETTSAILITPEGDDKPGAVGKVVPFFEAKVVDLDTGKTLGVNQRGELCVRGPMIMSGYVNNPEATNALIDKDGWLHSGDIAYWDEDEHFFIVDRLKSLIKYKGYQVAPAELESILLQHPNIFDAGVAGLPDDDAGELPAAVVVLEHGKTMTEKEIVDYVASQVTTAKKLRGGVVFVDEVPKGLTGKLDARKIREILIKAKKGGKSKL
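Inhibitors were tested against purified firefly luciferase in a biochemical, low-substrate format (both substrates at 10uM) and luminescence measured with a CCD imager.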
* marks the source's active call; other numbers are inactive results; i = inactive; u = inconclusive; x = not tested or not shown; [ ] = dose if it differs, or a comment. Sampled rows, rich in hits. Any-hit rate of the full collection: about 11%. Unless noted, the call rests on the fitted dose curve; in most records, active means well fitted curve in the direction sought with a large enough effect; inconclusive means small, poorly fitted or top-dose-only effect, or another doubt; inactive means no such curve, though single readings can be large; an effect the other way counts as inactive or inconclusive. On the % scale 0 is the no-effect control and ±100 the full control effect; potency means the concentration at half of the fitted maximal effect.

SMILES	NIH3T3 tox	NPR1 antag	HEK293 tox	Luciferase inh
Nc1cccn2nc(-c3cccnc3)nc12	-14%	-6%	i	u
COc1ccccc1C(=O)N1CCCn2nc(C)c(-c3ccccc3OCc3ccccc3)c21	u	-2%	u	i
O=C(NCC1CC1)C1CCN(Cc2ccccc2-c2cccnc2)CC1	-24%	x	-20%	x
COc1ccccc1NC(=O)c1cc2c(n1C)CCN(Cc1cccc(C)c1)C2	u	0%	u	32µM*
O=C(NCc1ccccc1)c1cn(C2CN(C(=O)NCc3ccccc3)C2)nn1	-23%	-18%	u	i
Cc1ccc(Cc2nc(C3CC(=O)N(c4ccc(Cl)cc4)C3)no2)cc1 (stereo not drawn)	u	-12%	u	i
CCOC(=O)c1ccc(Nc2nc(-c3ccccc3)no2)cc1	u	-30%	u	u
COc1ccc(NC(=O)[C@@H]2C[C@@H](c3ccc(F)cc3)N(Cc3ccccc3)C2)cn1	-21%[138 µM]	u	u	i
COCC(=O)N(C1CCOCC1)C1CCN(C(=O)c2nn(C)c3ccccc23)CC1	-4%	1%	13%	i
O=C(NCCc1ccccc1)c1cc(-c2ccsc2)c2nncn2n1	u	x	40µM*	x
CN(Cc1ccc(F)cc1)S(C)(=O)=O	-10%[174 µM]	0%[70.6 µM]	-3%[230 µM]	i
Cc1ccc(NC(=O)c2ccc3c(c2)N(C)C2CCCCN2C3=O)cc1F (stereo not drawn)	u	0%	u	u
OC[C@@H]1CNC[C@H]1C1CCN(Cc2ccc(F)c(Br)c2)CC1	35µM*	7%	u	i
COc1ccc(C2(C(=O)N(C)Cc3ccc(OC(F)(F)F)cc3)CCOCC2)cc1	u	x	50µM*	x
OC1CC(c2cc(NCCSC3CCCCC3)ncn2)C1 (stereo not drawn)	u	13µM*	u	u
O=C(c1ccccc1F)N1CCCN(c2ccnc3ccnn23)CC1	-36%	x	-14%	x
O=C(c1nc(-c2ccc(Cl)cc2Cl)c2cnccn12)N1CCN(c2ncccn2)CC1	3%	x	i	x
CC1(C)C(=O)N(Cc2ccccc2F)[C@H]2CN(C3CCOCC3)C[C@H]2[S+]1(=O)[O-]	u	1%[70.6 µM]	0%[172 µM]	i
O=C1CCCN1CCCNC(=O)C1(CCO)CCN(Cc2ccccc2)C1 (stereo not drawn)	-19%	x	-8%	x
O=C(NCC1CN(CC2CC2)CC12CN(c1ccccc1)C2)c1ccccc1 (stereo not drawn)	89µM*	-16%[70.6 µM]	u	i
CCCNC(=O)Cc1ccc(N(Cc2ccccc2)C(=O)c2ccco2)cc1	u	-1%	u	i
Cc1oc(C(O)c2cncnc2)nc1C(=O)Nc1ccc2c(c1)NC(=O)CO2 (stereo not drawn)	u	-1%[70.6 µM]	-11%[172 µM]	i
CC(C(=O)N1CCN(c2cc(-c3ccc(Cl)cc3)[nH]n2)CC1)c1ccccc1 (stereo not drawn)	u	0%	28µM*	i
COc1ccc(C(=O)NC2CCCN(Cc3ccc(-c4cccc(OC)c4)cc3)C2)cc1 (stereo not drawn)	-37%	x	35µM*	x
COc1ccccc1CCNC(=O)C1CC(c2ccccc2)CN(C(=O)C2CC2)C1 (stereo not drawn)	u	-1%	32µM*	i
SMILES	NIH3T3 tox	NPR1 antag	HEK293 tox	Luciferase inh
NCCn1cc(C(=O)NCC(O)CN2CCCCCC2)nn1 (stereo not drawn)	i	-1%	i	i
O=C(NC1CCN(c2cc(-c3ccccc3)[nH]n2)CC1)C1CCCCC1	-15%	-1%	0%	i
CC(=O)Nc1ccc(CN2CCC3(CC2)CC(=O)c2ccc(Cl)cc2O3)cc1	u	12%	50µM*	i
COc1ccc(-c2[nH]nc3ncc(-c4ccc(OC)nc4)nc23)c(C)c1	u	4%[70.6 µM]	22µM*	i
CCn1nc(-c2ccc3c(c2)OCO3)nc1N(C)C	0%	10%	-4%	u
CCOCc1nc(C2CCCN(C(=O)Nc3ccccc3OCC)C2)no1 (stereo not drawn)	i	-9%	-6%	i
CCCCNC(=O)CC(c1ccc(OC)cc1OC)c1c[nH]c2c(CC)cccc12 (stereo not drawn)	u	-19%	u	i
CN(C)c1cccc(-c2cnc(Nc3cccc(N[S+](C)(=O)[O-])c3)c3c2CCO3)c1	u	u	20µM*	u
O=[S+]1([O-])NC2(CCN(Cc3cccc4ccccc34)CC2)CNc2ccccc21	u	-11%	40µM*	i
O=C(Cc1ccccc1F)N1CCC(CCOc2ccccc2)C1 (stereo not drawn)	u	-20%	u	i
O=C(c1cccc(Cl)c1)N1CCc2nc(-c3ccccc3)nc(-c3ccc(Cl)cc3)c2C1	u	-11%	28µM*	i
Cn1ccc2c(C(=O)NCCc3cnc[nH]3)nc(-c3cnn(Cc4ccccc4)c3)cc21	79µM*	-6%[70.6 µM]	u	i
c1cncc(Nc2cc3c(cn2)CN(Cc2c[nH]c4ccccc24)CCN3)c1	u	-23%[70.6 µM]	112µM*	u
O=c1[nH]nc2n1CCN(Cc1ccsc1)CC2	i	7%	i	i
C[C@H](C(=O)NCCN1CCOCC1)C1CC[C@@]2(C)Cc3sc(CS(=O)(=O)Cc4ccc(F)cc4)nc3[C@@H](C)[C@@H]2[C@H]1O (stereo partly drawn)	-24%	4%	-28%	i
CC1(c2ccccc2)N(Cc2ccccc2)C(=O)OC12CCN(C(=O)Cc1cccc(F)c1)CC2 (stereo not drawn)	10µM*	-9%	u	i
COc1ccc(-c2nn(-c3ccccc3)cc2CN2CCC(CO)CC2)c(F)c1	u	2%	u	i
O=C(NCCc1ccccc1F)c1ccc2nnc(-c3cccc(C(F)(F)F)c3)n2c1	35µM*	x	u	x
Cc1noc2c(NC3CCN(C)CC3)cc(-c3ccc(Cl)cc3)nc12	10µM*	1%[70.6 µM]	35µM*	i
O=C1C(Oc2ccc(F)cc2)C2(CCCCC2)N1Cc1ccc(F)cc1 (stereo not drawn)	25µM*	x	40µM*	x
COC(=O)c1ccc2nc(C[C@@H]3C[C@@H](C(C)C)[C@H](CN)C=C3C)[nH]c2c1	63µM*	-10%[70.6 µM]	u	i
COc1ccc(C(=O)N2CCN(C(=O)c3cccc(-c4ccc(OC)nn4)c3)CC2)cc1	u	x	-27%	x
COc1ccc(CC(=O)N2CCCN(c3cc(-c4ccc(Br)cc4)[nH]n3)CC2)cc1OC	u	u	u	i
CC(C)NC(=O)c1ccc2nc(-c3ccccn3)oc2c1	u	x	45µM*	x
Cc1csc(NC(=O)c2nc3c(o2)CCN(CC2CCCC2)CC3)n1	u	-3%[70.6 µM]	u	28µM*
O=C(NCc1ccc(F)cc1F)c1ccc(N2CC3CC(C2)[C@H]2CCCC(=O)N2C3)nc1 (stereo partly drawn)	28µM*	3%	-2%	i
O[C@@H]1C[C@@H](c2nnc3n2CCN(Cc2ccccc2)C3)N(Cc2cccnc2)C1	-16%	2%	-8%	i
CC(=O)NC1(C)CCN(Cc2ccc(-c3ccc(Oc4ccccc4)cc3)cc2)C1 (stereo not drawn)	13µM*	18µM*	u	22µM*

High-throughput results: PubChem BioAssay, National Center for Advancing Translational Sciences (NCATS)
